Source: PubChem BioAssay (EPA / NIEHS)
The source made the active and inactive calls. The calls were made as follows: active = hit-call score of the fitted dose curve at least 0.9, where 1 is the maximum; inactive = score below 0.9.

read-out: ABC Transporter (ABCB11), ABCB11 (gene 8647); assay: LTEA_HepaRG_ABCB11: Life Technologies and Expression Analysis (LTEA) Assay for ABC Transporter (ABCB11) using HepaRG (AID 2283463); conditions: mRNA level, 48 h; actives raise or lower the signal
Procedure: LTEA_HepaRG is a cell based, multiplexed-readout assay that uses HepaRG, a human liver cell line, with measurements taken at 48 hours after chemical dosing on a 96-well plate.LTEA_HepaRG_ABCB11 is one of 102 assay component(s) measured in the LTEA HepaRG cell culture assay. It is a marker of Steatosis/NR mediated transport.Data from the assay component LTEA_HepaRG_ABCB11 was analyzed into 1 endpoint. This assay endpoint, LTEA_HepaRG_ABCB11, was analyzed with bidirectional fitting relative to DMSO as the negative control and baseline of activity. Using a type of inducible reporter, measures of mRNA induction for gain or loss-of-signal activity can be used to understand regulation of transcription factor activity. To generalize the intended target to other relatable targets, this assay endpoint is annotated to the transporter intended target family, where the subfamily is ABC transporter.
A total of 1060 chemcials from the ToxCast library were tested in eight-point concentration-response experiments. Cell culture and cytotoxicity assays were conducted at Thermo Fisher Scientific's Custom Services facility (Madison, WI). A single lot of human HepaRG cells (Thermo Fisher Scientific, Frederick, MD) was used for the cell culture experiments. 96-well format collagen type I coated plates of human HepaRG cells were prepared using established methods. Briefly, cryopreserved HepaRG cells were thawed, plated at a density of approximately 100,000 cells/well in HepaRG Thaw, Plate, and General Purpose media (HPRG770, Thermo Fisher Scientific), and incubated for 48 hours. 0.5% DMSO was selected as vehicle control to balance the requisite need of DMSO in HepaRG cultures to maintain differentiation (for example, baseline metabolism, proportions of hepatocytes vs. cholangiocytes), while enabling further hepatic receptor pathway activation (for example, PXR and CAR) in response to chemical exposure. 48 hours after plating, the culture medium was replaced with HepaRG Serum-Free Incudtion Media. Cells were exposed to each test chemical in duplicate and maintained in CO2 incubators for another 48 hours. Chemical plates were thawed to room temperature and 200x concentrations of treatment groups were prepared. 8-point conentration-reponse curves were made with the highest exposure at 100 uM, followed by half-log dilutions, all in 0.5% DMSO. Each test plate contained variouse controls, induction positive controls (1mM phenobarbital), cytotoxicity positive controls ([…] aflatoxin B1), vehicle controls (0.5% DMSO), and total lysis controls (0.5% DMSO). Cell morphology images were taken using an Essen IncuCyte FLR automated microscope, with six 96-well plates imaged in about 24 minutes. Images were captured and exported and JPEG files. Spent culture media was transfered to black-well plates for the LDH assay, and remaining media was sorted at -80 C for later use. Cells were treated with RLT buffer and frozen until shipped for gene expression analysis. Total RNA was isolated from the cell suspension in 75 uL of Buffer RLT (Qiagen, Germantown, MD 20874) by Quintiles/Expression Analysis (Durham, NC) using a custom isolation procedure. Total RNA from each plate well was transferred to a preamplification plate. Fluidigm's 96.96 Dynamic ArrayTM (Fluidigm, Amsterdam, the Netherlands) technology was used for gene expression analyses by quantitative reverse transcription polymerase chain reaction (qRT-PCR, performed by Quintiles/Expression Analysis, Durham, NC)89. Standard TaqManTM Assays (Applied Biosystems/ThermoFisher Scientific, Foster City, CA) were used to assess the expression of 93 genes selected based on their selectivity and sensitivity to important hepatic receptors known to be modulated by environmental chemicals; importance in human hepatocyte functionality; and hepatotoxicity. […]

SMILES | outcome | AC50
CCCCCc1ccc(N)cc1 | inactive | –
Cc1cc2c(cc1C(F)(F)F)N(C(=O)Nc1ccc(Oc3cccnc3C)nc1)CC2 | – | 3.86 µM (active)
Clc1cc(Cl)c2c(c1)N=C1CCCCCN1C2 | inactive | –
CCCCCCCCN(C)CCCCCCCC | inactive | –
CN(C)C(=O)C1(N2CCCCC2)CCN(CC[C@@]2(c3ccc(Cl)c(Cl)c3)CN(C(=O)c3ccccc3)CCO2)CC1 | – | 26 µM (active)
CCN(Cc1cccnc1)C(=O)c1cccc(Cl)c1[C@]1(C)C(=O)N(Cc2ccc(OC)cc2OC)c2ccc(Cl)cc21 | – | 23.6 µM (active)
NC(=O)c1nc(-c2cccc(-c3cc(F)ccc3OCC(F)(F)C(F)(F)F)c2)n[nH]1 | inactive | –
O=C(Nc1ccc(Cl)cc1)Nc1ccc(Cl)c(Cl)c1 | – | 15 µM (active)
CCCCOC(=O)CC(CC(=O)OCCCC)(OC(C)=O)C(=O)OCCCC | inactive | –
Cc1ncc(CO)c(CO)c1O | inactive | –
CCCCOC(=O)c1ccc(O)cc1 | inactive | –
Cc1ccc2oc(CN(Cc3ccccc3)C(=O)Nc3c(F)cc(F)cc3F)c(-c3ccc(Cl)cc3)c2c1 | inactive | –
CCCCCCCCCCCCO | inactive | –
OCCO | inactive | –
O=C(O)c1ccccc1-n1cc(C(=O)O)c(=O)c2cc(Nc3c(F)cc(F)cc3Cl)c(Cl)cc21 | inactive | –
Cc1cn([C@H]2C[C@H](N=[N+]=[N-])[C@@H](CO)O2)c(=O)[nH]c1=O | inactive | –
c1ccc2n[nH]nc2c1 | inactive | –
Oc1ccc2ccccc2c1 | inactive | –
O=CCCCC=O | inactive | –
C[C@]12CC[C@@H]3c4ccc(O)cc4CC[C@H]3[C@@H]1CC[C@H]2O | – | 69 µM (active)

SMILES | outcome | AC50
O=C1O[C@H]([C@@H](O)CO)C(O)=C1O | inactive | –
CCCCCCCC[Si](OCC)(OCC)OCC | inactive | –
O=C=NCCCCCCN=C=O | inactive | –
CC[C@@H]1C[C@H](N(Cc2cc(C(F)(F)F)cc(C(F)(F)F)c2)C(C)=O)c2cc(C(F)(F)F)ccc2N1C(=O)OC(C)C | inactive | –
OC12N=C(c3ccccc3)SC1Cc1cc(Cl)ccc12 (stereo not given) | – | 16.7 µM (active)
Cc1cc(F)ccc1-c1cc(N2CC[C@@H](O)[C@H]2CO)ncc1N(C)C(=O)C(C)(C)c1cc(C(F)(F)F)cc(C(F)(F)F)c1 | – | 21.8 µM (active)
O=C(OCCCCCCOC(=O)c1ccccc1)c1ccccc1 | inactive | –
O=c1c(-c2ccc(O)cc2)coc2cc(O)cc(O)c12 | – | 9.92 µM (active)
CCCOC(=O)c1cc(O)c(O)c(O)c1 | inactive | –
CO[C@H]1/C=C/O[C@@]2(C)Oc3c(C)c(O)c4c(O)c(c(/C=N/N5CCN(C)CC5)c(O)c4c3C2=O)NC(=O)/C(C)=C\C=C\[C@H](C)[C@H](O)[C@@H](C)[C@@H](O)[C@@H](C)[C@H](OC(C)=O)[C@@H]1C | inactive | –
O=c1ccc2ccccc2o1 | inactive | –
COc1ccc2cc(S(=O)(=O)N[C@H](CC(=O)N[C@H](Cc3ccc(CN4[C@H](C)CCC[C@@H]4C)cc3)C(=O)N(C)C(C)C)c3ccc4c(c3)OCO4)ccc2c1 | – | 24.2 µM (active)
CCOC(=O)O[C@H](C)OC(=O)c1ccc2c(c1)cc(C(=O)NC1CCN(C(C)C)CC1)n2Cc1cc(-c2ccc(Cl)s2)on1 | inactive | –
CC/C(=C(/CC)c1ccc(O)cc1)c1ccc(O)cc1 | inactive | –
Cc1c2ccccc2c(C)c2c1ccc1ccccc12 | – | 30.6 µM (active)
CC1(C)NC(=O)N(c2ccc([N+](=O)[O-])c(C(F)(F)F)c2)C1=O | – | 77.1 µM (active)
c1ccc(C[n+]2cccc3ccccc32)cc1 | – | 31.3 µM (active)
O=C1CCC(C2CCCCC2)CC1 | inactive | –
c1ccc2ccccc2c1 | inactive | –
CC(C)(C)c1cc(/C=C2\SC(N)=NC2=O)cc(C(C)(C)C)c1O | – | 24.6 µM (active)
